# Screens (PubChem)
# Only a sample is shown.
# aSyn 5UTR act = Activators via SNCA 5'UTR binding, MLPCN; alpha-synuclein 5'UTR reporter, activators screen; activity score, % (tested at 7.5 µM), hits read low; 7.1% of 300,000 active; AID 1814; in the data active = activity score below about -60%
# Numbers without * were called inactive.
SMILES,aSyn 5UTR act
Cc1cc(NC(=O)c2ccc(C)c(C)c2)no1,-106.2*
N#Cc1cn(-c2ccccc2)nc1-c1ccc2c(c1)OCCO2,-183.9*
O=C(NCCc1c[nH]c2ccccc12)c1cnccn1,-79.8*
COc1ccccc1C(=O)NC(=Nc1nc2ccccc2o1)NC(=O)c1ccccc1OC,-91.6*
CCCC(=O)c1ccc(N2CCC(C)CC2)c(F)c1,-82.9*
CCOC(=O)c1ccc(NC(=S)N2CCC(O)CC2)cc1,-81.5*
CCC(=O)Nc1nc2ccc3sc(C)nc3c2s1,-86.3*
O=C1NN(c2ccccc2)C(=O)/C1=C/c1coc2ccccc2c1=O,-138.1*
CSc1ccc(CNc2ccc(Cl)cc2)cc1,-114.1*
Clc1ccc(SCc2cn3cccnc3n2)cc1,-64.4*
N#Cc1nc(-c2ccccc2Cl)oc1N1CCCCC1,-68.9*
CS(=O)(=O)Nc1ccc(C(=O)Nc2ccc3c(c2)OCCO3)cc1,-169.3*
Cc1ccc2oc(-c3ccc(NC(=O)CC(C)C)cc3)nc2c1,-76.6*
COC(=O)c1sc(NC(=S)NC(=O)c2ccccc2)nc1C,-198.2*
COC(=O)c1cc(-c2c(C)nn(-c3ccccc3)c2C)n[nH]1,-87.4*
CCn1c2ccccc2c2cc(NC(=O)c3cc(OC)cc(OC)c3)ccc21,100.7
COc1cc2c(O)c3c(c(-c4ccc5c(c4)OCO5)c2cc1OC)C(=O)OC3,107.9
CCCN1CN=C(Nc2nc3ccccc3o2)NC1,-112.9*
CC(C)COC(=O)c1ccc(NC(=O)C2C3CCC(C3)C2C(=O)O)cc1 (stereo not given),-131.3*
S=C(Nc1ccc2nsnc2c1)N1CCCCCC1,-148.2*
CCN(CC)CCSc1nnc2c3ccccc3n(CCc3ccccc3)c2n1,-105.6*
O=C(Nc1nc2c(ccc3ccccc32)s1)c1ccco1,-293.2*
Cc1ccc2nc3ccc(N4CCCCCCC4)nn3c(=O)c2c1,-150.2*
Cc1csc(NC(=O)Cc2ccc(F)cc2)n1,-64.7*
C=CCC1(CC=C)CCCN1C(=O)c1cc(COc2ccc(C)nc2)on1,-77.9*
SMILES,aSyn 5UTR act
Clc1ccc(-c2ccc(SCc3ccccn3)nn2)cc1,-140.9*
CCOC(=O)c1ccc(N=c2scc(C)n2CC)cc1,-91.0*
Cc1ccc(C2NNC(=O)C2NC(=O)c2ccccc2)cc1 (stereo not given),-111.1*
Oc1ccc(-c2nccc(-c3ccc(F)cc3)n2)cc1,-143.9*
CCOc1ccc(/C=C2\SC(=S)N(CCCC(=O)NCCCN3CCOCC3)C2=O)cc1,84.4
C=CCOc1ccc(/C(O)=C2/C(=O)C(=O)N(CCCn3ccnc3)C2c2cccs2)cc1 (stereo not given),-82.2*
Cc1nn(-c2nc3ccccc3[nH]2)c(=O)c2ccccc12,115.0
O=C(C#Cc1ccccc1)Nc1cccc(F)c1,-383.2*
C=CCn1c(O)c(N=NC(=S)Nc2ccccc2C)c2cc(S(=O)(=O)N3CCOCC3)ccc21,79.5
C=CCC1(CC=C)CCCN1C(=O)C1CCC(=O)N(CCc2ccc(OC)cc2)C1 (stereo not given),-209.6*
CC(C)c1ccc(NC(=O)C(=O)C2C(=O)Nc3ccccc32)cc1 (stereo not given),-101.4*
O=C(N/N=C/c1c[nH]c2ccccc12)c1cc(-c2ccccc2)n[nH]1,-72.5*
Cc1ccc(N2CS(=O)(=O)/C(=C/N(C)C)C2=O)cc1,-108.0*
Cc1cc(C(=O)CSc2n[nH]c(N)n2)c(C)n1-c1ccc(F)cc1,-82.7*
Cc1c(NS(C)(=O)=O)cccc1-c1nc2cccnc2s1,-64.4*
CCc1ccccc1NC(=O)Nc1ccc2c(c1)OCO2,-78.6*
O=C(O)c1cccc(N/N=C/c2ccc(OC(F)(F)F)cc2)c1,64.3
Cc1cc(SCC(=O)c2cc3ccccc3o2)nc2ccccc12,-73.2*
c1ccc(CSc2ccc(-c3cccnc3)nn2)cc1,-116.7*
O=C(N/N=C/C(Br)=C/c1ccccc1)c1ccccc1[N+](=O)[O-],-75.9*
O=C(N/N=C\c1cccc(OC(=O)c2ccco2)c1)c1ccc2c(c1)OCO2,-64.7*
CC(C)=NNc1nc(-c2ccccc2)cs1,-181.9*
O=C(NCCc1ccccc1)c1ccccc1C(=O)NCCc1ccccc1,-113.1*
COc1ccc(COc2cccnc2N)cc1,-90.5*
Cc1nc2cc3nc(C)sc3cc2s1,-79.5*
SMILES,aSyn 5UTR act
Cc1cccc(N/C=C/c2onc(C)c2[N+](=O)[O-])c1,-156.1*
N/C(=N\OC(=O)CC1CCCCC1)c1ccc(Br)cc1,-83.2*
CSc1ncc(-c2ccc(Cl)cc2)[nH]1,-145.0*
Cc1ccc(C(=O)NCc2ccc3c(c2)CCO3)cc1C,-96.3*
CC(C)c1ccccc1NC(=O)COC(=O)CCN1C(=O)/C(=C\C=C\c2ccccc2)SC1=S,73.0
O=C(Nc1nc2c(F)cc(F)cc2s1)C1CC1,-107.4*
O=C(COc1ccccc1)Nc1nccs1,-99.9*
CC1CCC(NC(=O)c2cccc(S(=O)(=O)N3CCN(c4ccc(F)cc4)CC3)c2)CC1 (stereo not given),-72.1*
Cc1ccc(C(=O)c2c3ccccc3[n+]([O-])n2[C@@H](C)C(N)=O)cc1,-86.6*
N#Cc1ccccc1OCC(=O)NC(=O)NCc1ccco1,-83.3*
